Several values for one entry are separate records, joined by “and”; a condition that tells them apart may be missing. Equal values may be shown once. Results filed as inconclusive are left out. Activity calls are given as the source filed them. Unless noted, calls come from the whole dose curve; as a rule, active = well fitted curve in the direction sought with a large enough effect; inconclusive = small, poorly fitted or top-dose-only effect, or another doubt; inactive = no such curve, though single readings can be large; an effect the other way counts as inactive or inconclusive.
Tests used:
[1] = molecular target: Cellular tumor antigen p53 (Homo sapiens) (UniProt P04637); assay: Primary qHTS for small molecule compounds that upregulate eGFP-tagged delta133p53alpha (in N-terminal) cells. (AID 2060322); details: NCI-H358 eGFP-delta133p53alpha fluorescence, 24 h; activation: hits give high values;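 note: cells pre-induced with doxycycline then dosed without doxycycline; series mostly up to about 56 µM; 0% = DMSO vehicle and 100% = reference activator; nearly all actives have a fitted effect of over 75% in size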
Sequence of Cellular tumor antigen p53 (Homo sapiens) (P04637 whole entry, looked up): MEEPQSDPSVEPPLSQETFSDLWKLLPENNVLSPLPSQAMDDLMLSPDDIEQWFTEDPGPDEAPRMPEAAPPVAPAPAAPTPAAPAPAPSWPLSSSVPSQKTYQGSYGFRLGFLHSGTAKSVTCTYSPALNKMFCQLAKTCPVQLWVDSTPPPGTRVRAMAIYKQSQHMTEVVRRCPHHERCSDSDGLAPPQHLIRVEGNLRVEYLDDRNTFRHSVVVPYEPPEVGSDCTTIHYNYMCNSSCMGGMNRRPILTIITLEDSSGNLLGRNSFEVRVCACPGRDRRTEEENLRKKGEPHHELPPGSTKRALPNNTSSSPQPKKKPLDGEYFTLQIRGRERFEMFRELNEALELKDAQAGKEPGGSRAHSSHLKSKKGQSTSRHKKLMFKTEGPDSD
Outline: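 NCI-H358 cells pre-induced 24 h with 10 ng/ml doxycycline for eGFP-delta133p53alpha, plated dox-free and exposed 24 h at 37C to titrated compounds. Fixed, Hoechst-stained; gated GFP peak intensity by laser scanning cytometry, normalized to DMSO (0%) and 57.5 uM 5-azacytidine (100%).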

[2] = molecular target: Cellular tumor antigen p53 (Homo sapiens) (UniProt P04637); assay: Primary qHTS for small molecule compounds that upregulate eGFP-tagged delta133p53alpha (in C-terminal) cells. (AID 2060324); note: potency is the fitted concentration of half-maximal effect
Outline: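 Read-out: gated-cell GFP peak intensity (laser scanning cytometer), plate-normalized with DMSO as 0% activity, after 24 h compound exposure at 37C. Cells were C-terminal eGFP-tagged delta133p53alpha NCI-H358, doxycycline-induced (100 ng/ml, 24 h) before plating.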

[3] = molecular target: Retinaldehyde dehydrogenase 3 (Homo sapiens) (UniProt P47895); assay: qHTS for Inhibitors of the Aldehyde Dehydrogenase Family (ALDH1A3) Validation screen (AID 2061312); note: % is set by controls: 0 for no effect and ±100 for the full control effect; nearly all actives have a fitted effect of over 45% in size
[4] = molecular target: Aldehyde dehydrogenase, mitochondrial (Homo sapiens) (UniProt P05091); assay: qHTS for Inhibitors of the Aldehyde Dehydrogenase Family (ALDH2) Validation screens (AID 2061302; active = well fitted inhibition curve with a large enough effect; title and protocol of this record describe different tests;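 note: plate controls were DMSO vehicle for no effect and maximal DPI positive control response for full effect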)
[5] = BET inhibitor-based combinations targeting novel dependencies in MECOM-rearranged (r) AML: MV-4-11 cell line (AID 2202233); note: nearly all actives have a fitted effect of over 45% in size; note: potency is the fitted concentration of half-maximal effect
Outline: (§1)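 Normalized to DMSO and empty-well controls, the luminescence data from CellTiter-Glo after 48 hr drug exposure were fitted across 11 concentrations. Reported metrics are area under the dose-response curve and its Z-transformed form.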

[6] = BET inhibitor-based combinations targeting novel dependencies in MECOM-rearranged (r) AML: UCSD-AML1 cell line (AID 2202235); note: nearly all actives have a fitted effect of over 40% in size; note: potency is the fitted concentration of half-maximal effect
Outline: as §1

[7] = BET inhibitor-based combinations targeting novel dependencies in MECOM-rearranged (r) AML: AML-191 cell line (AID 2202236; note: nearly all actives have a fitted effect of over 35% in size; note: potency is the fitted concentration of half-maximal effect)
Outline: (§2)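 Here, 11-point titrations of each agent were applied to 500 seeded cells and incubated 48 hr; CellTiter-Glo signal, scaled against DMSO and empty wells, was integrated as AUC, then Z-scored within the individual line.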

[8] = BET inhibitor-based combinations targeting novel dependencies in MECOM-rearranged (r) AML: AML-194 cell line (AID 2202237;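 note: plate controls were vehicle wells for no effect and wells without cells for full effect; nearly all actives have a fitted effect of over 40% in size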)
Outline: as §2

[9] = BET inhibitor-based combinations targeting novel dependencies in MECOM-rearranged (r) AML: OCI-AML3 cell line (AID 2202232); details: Potency: OCI-AML3 viability; note: nearly all actives have a fitted effect of over 35% in size; note: potency is the fitted concentration of half-maximal effect
Outline: as §2

[10] = molecular target: Aldehyde dehydrogenase, mitochondrial (Homo sapiens) (UniProt P05091); assay: qHTS for Inhibitors of the Aldehyde Dehydrogenase Family (ALDH2) Confirmatory screens (AID 2061303; active = well fitted inhibition curve with a large enough effect; title and protocol of this record describe different tests; note: % is set by controls: 0 for no effect and ±100 for the full control effect; nearly all actives have a fitted effect of over 45% in size)
[11] = molecular target: Retinaldehyde dehydrogenase 3 (Homo sapiens) (UniProt P47895); assay: qHTS for Inhibitors of the Aldehyde Dehydrogenase Family (ALDH1A3) Confirmatory screens (AID 2061311); note: nearly all actives have a fitted effect of over 60% in size; note: potency is the fitted concentration of half-maximal effect
[12] = molecular target: Aldehyde dehydrogenase 1A1 (Homo sapiens) (UniProt P00352); assay: qHTS for Inhibitors of the Aldehyde Dehydrogenase Family (ALDH1A1) Confirmatory screens (AID 2061316); note: nearly all actives have a fitted effect of over 65% in size; note: potency is the fitted concentration of half-maximal effect
[13] = BET inhibitor-based combinations targeting novel dependencies in MECOM-rearranged (r) AML: SET-2 cell line (AID 2202231); details: SET-2 AML cells viability, CellTiter-Glo luminescence, 48 h; viability: hits give low values, series mostly up to about 46 µM;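 note: plate controls were DMSO treated cells for no effect and wells without cells for full effect; nearly all actives have a fitted effect of over 35% in size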
Outline: as §2

[14] = BET inhibitor-based combinations targeting novel dependencies in MECOM-rearranged (r) AML: HNT-34 cell line (AID 2202234);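 note: plate controls were vehicle wells for no effect and cell-free wells for full effect; nearly all actives have a fitted effect of over 35% in size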
Outline: as §1

[15] = qHTS for Inhibitors of the Aldehyde Dehydrogenase Family (ALDH1A2, ALDH1A3, ALDH2, ALDH3A1) (AID 2061307); note: nearly all actives have a fitted effect of over 50% in size; for Potency: test system not described further here; potency is the fitted concentration of half-maximal effect
[16] = molecular target: Retinal dehydrogenase 2 (Homo sapiens) (UniProt O94788); assay: qHTS for Inhibitors of the Aldehyde Dehydrogenase Family (ALDH1A2) Confirmation screens (AID 2061314); note: nearly all actives have a fitted effect of over 65% in size; note: potency is the fitted concentration of half-maximal effect

CN1CCN(C2=Nc3ccccc3Oc3ccc(Cl)cc32)CC1
inactive: activation [1] -10% and -16.8% | Potency [2] | Potency [3]

CSc1ccc2c(c1)C(N1CCN(C)CC1)Cc1ccccc1S2 (stereo not drawn)
inactive: activation [1] 48% | Potency [4]

CC(=O)N[C@H](C(=O)O)C(C)(C)SN=O
inactive: activation [1] -54.1% | Potency [4]

CC1(C)NC(=O)N(c2ccc([N+](=O)[O-])c(C(F)(F)F)c2)C1=O
inactive: activation [1] -8.47% and -2.88% and -17.8% | Potency [2] | Potency [3] | Potency [5] | Potency [6] | Potency [7] | Potency [8]

Oc1cc(O)cc(/C=C/c2ccc(O)c(O)c2)c1
active: Potency [9] 10.5 µM | Potency [5] 10.5 µM | Potency [6] 18.6 µM | Potency [7] 16.6 µM
inactive: activation [1] 11.9% | Potency [2]

CN(C)C/C=C(/c1ccc(Br)cc1)c1cccnc1
inactive: activation [1] -2.82% and -52.8% | Potency [2] | Potency [10] | Potency [11] | Potency [12]

O=C1NC(=O)/C(=C/c2ccc3nccnc3c2)S1
inactive: activation [1] 18.2% | Potency [2] | viability [13] 113% | Potency [5] | Potency [14] | Potency [6] | Potency [7] | Potency [8]

CC1=C(/C=C/C(C)=C/C=C/C(C)=C\C(=O)O)C(C)(C)CCC1
inactive: activation [1] -30.1% | Potency [2] | viability [13] 102% | Potency [6] | Potency [8]
active: Potency [9] 0.742 µM | Potency [7] 5.25 µM

O=C(O)Cc1ccc(O)c(O)c1
active: Potency [12] 14.2 µM
inactive: activation [1] 10.9% | Potency [2] | Potency [15]

C=Cc1c(C)c2cc3[nH]c(cc4nc(cc5nc(cc1[nH]2)C(C)=C5CCC(=O)O)C(CCC(=O)O)=C4C)c(C)c3C=C
inactive: activation [1] -11.7% and -48.8% | Potency [2] | Potency [3]
active: Potency [15] 10.1 µM | Potency [11] 25.2 µM | Potency [12] 12.7 µM

O=C1Cc2c([nH]c3ccc(Br)cc23)-c2ccccc2N1
inactive: activation [1] -51% | Potency [4]

Cc1[nH]c(=O)c(C#N)cc1-c1ccc2nccn2c1
active: Potency [2] 30.1 µM
inactive: activation [1] -19.2% and 47.5% and 13.7% | Potency [5] | Potency [14] | Potency [6] | Potency [7] | Potency [8]

CC1=C(/C=C/C(C)=C/C=C/C(C)=C/C(=O)O)C(C)(C)CCC1
active: Potency [9] 7.42 µM
inactive: activation [1] 11.9% and -12.6% | Potency [2] | viability [13] 106% | Potency [6] | Potency [8]

C[C@](N)(Cc1ccc(O)c(O)c1)C(=O)O
inactive: activation [1] 3.95% and 1.83% and 6.56% | Potency [2] | Potency [9] | Potency [6] | Potency [8]

Cn1ncc(S(=O)(=O)Cc2ccccc2)c(Br)c1=O
inactive: activation [1] -32.8% | Potency [2] | Potency [15]

CCCCCCCC/C=C\CCCCCCCC(=O)NCc1ccc(O)c(OC)c1
inactive: activation [1] -13% and -42.7% | Potency [2] | Potency [3]

NS(=O)(=O)c1cccc2c1c([N+](=O)[O-])cc1nc(O)c(O)nc12
active: Potency [16] 25.2 µM | Potency [12] 12.7 µM
inactive: activation [1] -8.06% | Potency [2] | Potency [3]

NNCCc1ccccc1
active: Potency [9] 7.42 µM
inactive: activation [1] 11.9% and 3.32% and -5.28% | Potency [2] | viability [13] 108% | Potency [5] | Potency [14] | Potency [6] | Potency [8]

COc1ccccc1N1CCN(CCN(C(=O)c2ccc(F)cc2)c2ccccn2)CC1
inactive: activation [1] 5.52% | Potency [4]

CCN(CC)C(C)CN1c2ccccc2Sc2ccccc21 (stereo not drawn)
inactive: activation [1] -8.47% and -0.322% | Potency [2] | Potency [3]

O=C1NC(=O)C(c2ccccc2[N+](=O)[O-])=C1Nc1ccc(O)c(Cl)c1
inactive: activation [1] -20.1% and -30.9% | Potency [2]
active: Potency [5] 20.9 µM

O=c1ccc2ccc(O)c(O)c2o1
inactive: activation [1] 0.546% and -34.3% | Potency [2] | Potency [16]
active: Potency [11] 8.96 µM

CCCCS(=N)(=O)CC[C@H](N)C(=O)O (stereo partly drawn)
inactive: activation [1] -3.27% | Potency [2] | Potency [3]

CCn1cc(C(=O)O)c(=O)c2cc3c(cc21)OCO3
inactive: activation [1] 2.82% and -18.3% | Potency [2] | Potency [3]

Cc1cc2c(cc1Cl)N(C(=O)Nc1ccc(Oc3cccnc3C)nc1)CC2
inactive: activation [1] -71.3% | Potency [4]

CO/N=C(\C(=O)N[C@@H]1C(=O)N2C(C(=O)O)=C(CSc3nc(=O)c(O)nn3C)CSC12)c1csc(N)n1 (stereo partly drawn)
inactive: activation [1] 4.05% | Potency [2] | Potency [3]

O=C(c1cc(O)c(O)c([N+](=O)[O-])c1)c1ccccc1F
inactive: activation [1] -61.3% | Potency [2] | Potency [10] | Potency [16]
active: Potency [11] 3.18 µM | Potency [12] 12.7 µM

Reference: PubChem BioAssay (NCATS)
